# Experimental data as given in PubChem BioAssay (EPA / NIEHS).
# The source made the active and inactive calls. How the source made its calls: active means hit-call score of the fitted dose curve at least 0.9, where 1 is the maximum; inactive means score below 0.9.
# Experiments:
# [1] = ATG_GLI_CIS: Attagene CIS-FACTORIAL HepG2 Assay for human Zinc Finger Protein GLI1 (AID 2282945); conditions: HepG2, Attagene cis-factorial reporter mRNA, GLI element; actives raise or lower the signal
# Summary of the method: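 Bidirectional curve fits relative to DMSO, using reporter mRNA levels from RT-PCR plus capillary electrophoresis. Cells were HepG2 transiently carrying cis-regulated reporter constructs, harvested 24 h after dosing.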
# [2] = target: Bile acid receptor (Homo sapiens) (UniProt Q96RI1); assay: ATG_IR1_CIS: Attagene CIS-FACTORIAL HepG2 Assay for human Nuclear Receptor Subfamily 1 Group H Member 4 (NR1H4), IR1 submotif (AID 2282946); conditions: IR1 reporter transcription, actives raise or lower the signal
# Summary of the method: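 HepG2 cells transiently transfected with multiplexed cis-element reporter units read endogenous transcription factor activity. After 24 h compound exposure, reporter mRNA was quantified by RT-PCR, fluorescent labelling, HpaI digestion and capillary electrophoresis; bidirectional fitting versus DMSO baseline.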
# [3] = ATG_GRE_CIS: Attagene CIS-FACTORIAL HepG2 Assay for human Glucocorticoid Response Elements (GRE) (AID 2282947); conditions: HepG2 GRE cis-reporter, Attagene multiplex mRNA; actives raise or lower the signal
# Summary of the method: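 Multiplexed cis-reporter mRNA induction, HepG2, 24 h post-dose. RT-PCR, FAM-labelled, HpaI-digested amplicons by CE. Bidirectional fit vs DMSO.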
# [4] = ATG_ISRE_CIS: Attagene CIS-FACTORIAL HepG2 Assay for human Interferon Regulatory Factor 1 (IRF1) binding to an Interferon-Stimulated Response Element (ISRE) (AID 2282948); conditions: HepG2 ISRE cis-reporter (Attagene), mRNA transcription readout; actives raise or lower the signal
# Summary of the method: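 Uses HepG2 liver cells transfected with cis-regulated reporters and measures mRNA 24 h post-dosing through RT-PCR, primer-extension labelling and capillary electrophoresis, with DMSO as negative control.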
# [5] = ATG_M_32_CIS: Attagene CIS-FACTORIAL HepG2 Assay for M32 Transcription Factor (Internal Marker) (AID 2282949); conditions: HepG2 Attagene cis-factorial M32 reporter, mRNA; actives raise or lower the signal;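 further: background control marker of the multiplexed CIS panel rather than a real target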
# Summary of the method: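 Transient MRTU transfection of HepG2; 24 h compound treatment; TriZol RNA, oligo(dT) RT, reporter PCR, 6-FAM primer extension, HpaI cut, CE. Gain/loss of signal vs DMSO.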
# [6] = ATG_M_06_CIS: Attagene CIS-FACTORIAL HepG2 Assay for M06 Transcription Factor (Internal Marker) (AID 2282950); conditions: HepG2 Attagene CIS-FACTORIAL M06 internal marker reporter; actives raise or lower the signal
# Summary of the method: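 Internal background marker within multiplexed cis-reporter HepG2 system. Cells transiently transfected, dosed 24 h; reporter mRNA measured by RT-PCR, HpaI digestion and capillary electrophoresis. Bidirectional fit relative to DMSO.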
# [7] = target: Hypoxia-inducible factor 1-alpha (Homo sapiens) (UniProt Q16665); assay: ATG_HIF1a_CIS: Attagene CIS-FACTORIAL HepG2 Assay for human Hypoxia Inducible Factor 1 (HIF1A) (AID 2282951); conditions: HepG2 Attagene cis-factorial HIF1a reporter transcription; actives raise or lower the signal
# Summary of the method: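 Activity is fitted in both directions relative to DMSO. Reporter transcripts are read by RT-PCR, fluorescent primer extension and capillary electrophoresis after 24 h chemical treatment. The cells are HepG2 carrying transiently transfected cis-element-driven reporter units responding to endogenous factors.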
# [8] = target: Hepatocyte nuclear factor 6 (Homo sapiens) (UniProt Q9UBC0); assay: ATG_HNF6_CIS: Attagene CIS-FACTORIAL HepG2 Assay for human Hepatocyte Nuclear Factor 6 (HNF6) (AID 2282952); conditions: HepG2 Attagene cis-factorial HNF6 reporter transcription; actives raise or lower the signal
# Summary of the method: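 Twenty-four-hour chemical treatment of reporter-transfected HepG2 cells precedes RNA isolation, DNase-treated reverse transcription and PCR of reporter sequences. Labelled fragments are sized by capillary electrophoresis and fitted bidirectionally versus DMSO.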
# [9] = target: Heat shock factor protein 1 (Homo sapiens) (UniProt Q00613); assay: ATG_HSE_CIS: Attagene CIS-FACTORIAL HepG2 Assay for human Heat Shock Transcription Factor 1 (HSE) (AID 2282953); conditions: HepG2 HSE cis-reporter, Attagene RNA transcription; actives raise or lower the signal
# Summary of the method: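 HepG2 cells transfected with cis-promoter reporter units sensing endogenous transcription factor activity; reporter mRNA quantified 24 h post-dose by RT-PCR and capillary electrophoresis of 6-FAM-labelled products. Bidirectional fitting against DMSO.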
# [10] = ATG_MRE_CIS: Attagene CIS-FACTORIAL HepG2 Assay for human Metal Responsive Element (MRE) (AID 2282954); conditions: HepG2 MRE cis-reporter transcription, Attagene multiplex; actives raise or lower the signal
# Summary of the method: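 Multiplexed cis-reporter assay in human HepG2 liver cells, 24 h incubation with test chemical. Reporter transcripts measured by RT-PCR and capillary electrophoresis; values from bidirectional curve fitting versus DMSO.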
# [11] = ATG_PBREM_CIS: Attagene CIS-FACTORIAL HepG2 Assay for human Phenobarbital-responsive Enhancer Module (PBREM) (AID 2282955); conditions: HepG2 PBREM cis-reporter, Attagene multiplexed transcription; actives raise or lower the signal
# Summary of the method: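 Endogenous transcription factor activity was read from reporter transcripts in transiently transfected human HepG2 liver cells after 24 h dosing. RT-PCR products were fluorescently labelled, HpaI-cut and sized by capillary electrophoresis; activity fitted bidirectionally against DMSO baseline.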
# [12] = ATG_PXRE_CIS: Attagene CIS-FACTORIAL HepG2 Assay for human Pregnane X Receptor Element (PXRE) (AID 2282957); conditions: HepG2 Attagene CIS-FACTORIAL PXRE reporter, mRNA; actives raise or lower the signal
# Summary of the method: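 Bidirectional activity, baselined to DMSO, derived from reporter mRNA fluorescence (RT-PCR plus capillary electrophoresis) in HepG2 cells bearing cis-promoter reporter units, 24 h exposure.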
# [13] = ATG_PPRE_CIS: Attagene CIS-FACTORIAL HepG2 Assay for human Peroxisome Proliferator-activated Response Element (PPRE) (AID 2282958); conditions: HepG2 PPRE cis-element reporter, Attagene transcription factor profiling; actives raise or lower the signal
# Summary of the method: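 Endogenous PPRE-driven transcription is measured in HepG2 cells carrying transfected multi-reporter constructs. Reporter transcripts are quantified by RT-PCR, HpaI digestion and capillary electrophoresis 24 h after dosing. DMSO baseline, bidirectional fit.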
# [14] = ATG_RORE_CIS: Attagene CIS-FACTORIAL HepG2 Assay for human RAR-related Orphan Receptor Element (RORE) (AID 2282959); conditions: HepG2 Attagene cis-factorial RORE reporter, mRNA; actives raise or lower the signal
# Summary of the method: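 RORE reporter transcripts reflecting endogenous factor activity were read after 24 h compound exposure of transfected HepG2 cells, using reverse transcription, PCR, fluorescent labelling and capillary electrophoresis sizing. Gain or loss fitted against DMSO.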
# [15] = ATG_Sox_CIS: Attagene CIS-FACTORIAL HepG2 Assay for human SRY-box transcription factor (SOX) (AID 2282960); conditions: HepG2 Attagene cis-factorial SOX reporter, mRNA; actives raise or lower the signal
# Summary of the method: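 Reporter transcripts, measured by RT-PCR and capillary electrophoresis of labelled fragments, report endogenous SOX transcription factor activity. Transiently transfected human HepG2 cells receive chemical for 24 h; changes in either direction are fitted relative to DMSO.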
# [16] = target: Transcription factor Sp1 (Homo sapiens) (UniProt P08047); assay: ATG_Sp1_CIS: Attagene CIS-FACTORIAL HepG2 Assay for human Specificity Protein 1 (Sp1) (AID 2282961); conditions: HepG2 Sp1 cis-reporter transcription, actives raise or lower the signal
# Summary of the method: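 Read-out is reporter transcript level, measured by RT-PCR and fluorescent capillary electrophoresis after 24 h chemical treatment. System: transiently transfected HepG2 cells reporting endogenous transcription factor activity; gain or loss fitted against DMSO baseline.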
# [17] = ATG_SREBP_CIS: Attagene CIS-FACTORIAL HepG2 Assay for human Sterol Regulatory Element Binding (SREBP) (AID 2282962); conditions: HepG2 Attagene cis-factorial SREBP reporter, mRNA; actives raise or lower the signal
# Summary of the method: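 In this cis-format assay, HepG2 liver cells express reporters controlled by promoter elements responsive to native transcription factors. Exposure lasts 24 h; reporter mRNA fluorescence from capillary electrophoresis gives the signal, fitted bidirectionally against DMSO.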
# [18] = target: Signal transducer and activator of transcription 3 (Homo sapiens) (UniProt P40763); assay: ATG_STAT3_CIS: Attagene CIS-FACTORIAL HepG2 Assay for human Signal Transducer and Activator of Transcription 3 (STAT3) (AID 2282963); conditions: HepG2, Attagene cis-factorial STAT3 reporter transcription; actives raise or lower the signal
# Summary of the method: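 Cis-factorial format: endogenous transcription factors in HepG2 drive transfected reporter units. After 24 h treatment, reporter RNA was reverse-transcribed, amplified, FAM-labelled and HpaI-digested before CE analysis; activity scored in both directions against DMSO.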
# [19] = ATG_TA_CIS: Attagene CIS-FACTORIAL HepG2 Assay for human TA Basal Promoter (AID 2282964); conditions: HepG2 Attagene CIS-factorial TA basal promoter reporter; actives raise or lower the signal
# Summary of the method: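 HepG2 cells transiently transfected with multiple reporter units under cis promoter elements, reporting endogenous transcription factor activity; this endpoint tracks the TA basal promoter as background control. Reporter mRNA after 24 h dosing measured by RT-PCR/capillary electrophoresis; bidirectional fits versus DMSO.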
# [20] = target: Paired box protein Pax-6 (Homo sapiens) (UniProt P26367); assay: ATG_Pax6_CIS: Attagene CIS-FACTORIAL HepG2 Assay for human Paired Box 6 (PAX6) (AID 2282956); conditions: HepG2 CIS-FACTORIAL PAX6 reporter transcription, RNA readout; actives raise or lower the signal
# Summary of the method: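 DMSO-referenced bidirectional fits of reporter mRNA fluorescence; HepG2 with transient cis-promoter MRTUs, 24 h post-dose, RT-PCR plus capillary electrophoresis detection.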
# Bile acid receptor (Homo sapiens), sequence (Q96RI1 whole entry, looked up): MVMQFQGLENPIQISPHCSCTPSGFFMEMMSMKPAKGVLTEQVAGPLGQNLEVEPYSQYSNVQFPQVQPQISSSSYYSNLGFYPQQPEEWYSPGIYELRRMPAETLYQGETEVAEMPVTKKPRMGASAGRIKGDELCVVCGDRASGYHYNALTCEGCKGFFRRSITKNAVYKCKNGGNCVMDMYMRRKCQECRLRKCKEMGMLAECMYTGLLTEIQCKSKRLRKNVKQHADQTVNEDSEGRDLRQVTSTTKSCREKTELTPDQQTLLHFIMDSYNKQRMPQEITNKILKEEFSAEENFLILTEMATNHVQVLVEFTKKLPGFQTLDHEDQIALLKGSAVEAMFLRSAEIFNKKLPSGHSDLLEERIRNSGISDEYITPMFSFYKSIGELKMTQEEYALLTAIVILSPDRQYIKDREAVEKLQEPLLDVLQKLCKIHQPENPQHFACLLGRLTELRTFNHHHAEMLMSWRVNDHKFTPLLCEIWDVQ
# Hypoxia-inducible factor 1-alpha (Homo sapiens), sequence (Q16665 whole entry, looked up): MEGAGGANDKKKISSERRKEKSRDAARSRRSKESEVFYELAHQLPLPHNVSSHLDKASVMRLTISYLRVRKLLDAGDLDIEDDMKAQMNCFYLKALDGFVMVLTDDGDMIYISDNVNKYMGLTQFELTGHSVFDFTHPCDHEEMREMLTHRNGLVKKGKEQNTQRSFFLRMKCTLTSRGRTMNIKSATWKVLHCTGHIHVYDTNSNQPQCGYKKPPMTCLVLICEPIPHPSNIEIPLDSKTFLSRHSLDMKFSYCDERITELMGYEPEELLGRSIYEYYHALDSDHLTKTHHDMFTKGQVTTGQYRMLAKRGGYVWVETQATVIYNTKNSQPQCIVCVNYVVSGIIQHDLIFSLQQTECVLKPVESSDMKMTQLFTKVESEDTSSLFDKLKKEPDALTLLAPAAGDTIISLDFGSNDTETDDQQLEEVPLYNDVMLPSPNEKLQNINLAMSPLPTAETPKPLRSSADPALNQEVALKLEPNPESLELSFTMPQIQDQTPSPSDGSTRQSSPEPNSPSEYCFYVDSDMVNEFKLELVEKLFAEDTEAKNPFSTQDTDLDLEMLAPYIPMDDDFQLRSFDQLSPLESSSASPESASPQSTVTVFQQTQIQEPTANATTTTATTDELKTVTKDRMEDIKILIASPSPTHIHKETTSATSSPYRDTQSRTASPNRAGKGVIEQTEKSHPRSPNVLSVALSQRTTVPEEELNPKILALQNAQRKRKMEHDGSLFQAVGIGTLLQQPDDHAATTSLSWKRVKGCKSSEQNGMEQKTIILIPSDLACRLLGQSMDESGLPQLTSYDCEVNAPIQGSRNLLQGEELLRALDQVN
# Hepatocyte nuclear factor 6 (Homo sapiens), sequence (Q9UBC0 whole entry, looked up, the tested form may be a part): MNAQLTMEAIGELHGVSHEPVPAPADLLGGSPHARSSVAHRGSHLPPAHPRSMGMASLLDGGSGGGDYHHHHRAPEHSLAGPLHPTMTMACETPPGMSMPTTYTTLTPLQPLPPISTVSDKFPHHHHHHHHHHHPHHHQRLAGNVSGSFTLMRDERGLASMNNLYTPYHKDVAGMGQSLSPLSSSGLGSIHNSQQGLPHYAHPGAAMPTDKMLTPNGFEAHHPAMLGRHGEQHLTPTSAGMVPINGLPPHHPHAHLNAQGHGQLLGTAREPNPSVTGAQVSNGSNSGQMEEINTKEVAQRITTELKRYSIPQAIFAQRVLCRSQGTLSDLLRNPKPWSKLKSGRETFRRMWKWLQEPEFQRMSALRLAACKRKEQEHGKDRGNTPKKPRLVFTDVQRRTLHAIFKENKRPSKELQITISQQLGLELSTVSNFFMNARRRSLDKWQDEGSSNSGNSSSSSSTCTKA
# Signal transducer and activator of transcription 3 (Homo sapiens), sequence (P40763 whole entry, looked up): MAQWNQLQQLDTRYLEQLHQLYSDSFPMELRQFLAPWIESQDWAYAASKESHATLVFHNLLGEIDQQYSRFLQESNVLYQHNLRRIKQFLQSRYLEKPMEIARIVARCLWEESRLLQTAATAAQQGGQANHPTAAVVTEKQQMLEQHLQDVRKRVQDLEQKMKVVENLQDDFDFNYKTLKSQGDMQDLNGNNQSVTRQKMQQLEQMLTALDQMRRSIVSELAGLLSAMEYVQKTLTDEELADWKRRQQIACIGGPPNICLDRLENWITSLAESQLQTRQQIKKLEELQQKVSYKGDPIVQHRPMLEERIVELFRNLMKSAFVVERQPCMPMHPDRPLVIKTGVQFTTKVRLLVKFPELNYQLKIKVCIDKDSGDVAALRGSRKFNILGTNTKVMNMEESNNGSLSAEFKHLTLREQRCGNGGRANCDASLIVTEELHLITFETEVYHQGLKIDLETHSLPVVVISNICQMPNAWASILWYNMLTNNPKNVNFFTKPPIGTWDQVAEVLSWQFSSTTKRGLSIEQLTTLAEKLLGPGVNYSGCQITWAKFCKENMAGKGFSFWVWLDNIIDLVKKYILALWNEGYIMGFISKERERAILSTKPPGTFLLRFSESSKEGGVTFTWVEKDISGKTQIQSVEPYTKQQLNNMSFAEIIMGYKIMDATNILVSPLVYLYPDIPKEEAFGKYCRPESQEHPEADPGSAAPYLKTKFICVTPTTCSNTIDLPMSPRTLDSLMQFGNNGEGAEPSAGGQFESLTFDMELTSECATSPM
# Transcription factor Sp1 (Homo sapiens), sequence (P08047 whole entry, looked up): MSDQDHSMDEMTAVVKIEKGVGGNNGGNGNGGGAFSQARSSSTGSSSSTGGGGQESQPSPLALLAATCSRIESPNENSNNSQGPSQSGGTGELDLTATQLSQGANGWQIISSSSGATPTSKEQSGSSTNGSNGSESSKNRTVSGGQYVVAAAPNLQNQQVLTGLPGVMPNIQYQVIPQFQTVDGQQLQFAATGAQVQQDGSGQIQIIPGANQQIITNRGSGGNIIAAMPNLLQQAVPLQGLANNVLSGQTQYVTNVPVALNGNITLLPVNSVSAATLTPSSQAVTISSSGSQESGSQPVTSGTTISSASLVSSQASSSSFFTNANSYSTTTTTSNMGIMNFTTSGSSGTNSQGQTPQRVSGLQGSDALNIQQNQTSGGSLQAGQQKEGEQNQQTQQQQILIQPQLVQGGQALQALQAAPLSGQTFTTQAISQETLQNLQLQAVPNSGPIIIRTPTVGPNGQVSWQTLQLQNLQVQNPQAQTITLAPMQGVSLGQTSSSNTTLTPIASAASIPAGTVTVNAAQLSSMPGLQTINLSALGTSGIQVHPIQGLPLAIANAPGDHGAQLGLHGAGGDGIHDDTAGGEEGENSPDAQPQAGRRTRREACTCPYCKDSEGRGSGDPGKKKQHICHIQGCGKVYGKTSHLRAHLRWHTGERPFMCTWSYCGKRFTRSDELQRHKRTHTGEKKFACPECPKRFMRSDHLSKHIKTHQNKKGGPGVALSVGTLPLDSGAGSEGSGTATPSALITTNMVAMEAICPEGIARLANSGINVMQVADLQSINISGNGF
# Heat shock factor protein 1 (Homo sapiens), sequence (Q00613 whole entry, looked up): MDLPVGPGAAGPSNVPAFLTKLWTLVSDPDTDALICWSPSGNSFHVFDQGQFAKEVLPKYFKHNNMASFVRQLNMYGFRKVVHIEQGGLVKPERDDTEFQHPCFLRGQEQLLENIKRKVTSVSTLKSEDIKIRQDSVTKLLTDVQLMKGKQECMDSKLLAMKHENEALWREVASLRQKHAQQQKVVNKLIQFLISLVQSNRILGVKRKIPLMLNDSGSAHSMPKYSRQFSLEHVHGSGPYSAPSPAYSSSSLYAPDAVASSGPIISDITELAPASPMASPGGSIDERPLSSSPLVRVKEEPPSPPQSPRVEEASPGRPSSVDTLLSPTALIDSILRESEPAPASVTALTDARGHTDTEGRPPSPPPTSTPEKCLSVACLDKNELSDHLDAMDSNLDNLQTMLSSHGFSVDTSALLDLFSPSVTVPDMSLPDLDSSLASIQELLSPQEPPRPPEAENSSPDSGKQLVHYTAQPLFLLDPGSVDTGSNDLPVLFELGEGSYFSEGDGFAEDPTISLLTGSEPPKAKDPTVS
# Paired box protein Pax-6 (Homo sapiens), sequence (P26367 whole entry, looked up): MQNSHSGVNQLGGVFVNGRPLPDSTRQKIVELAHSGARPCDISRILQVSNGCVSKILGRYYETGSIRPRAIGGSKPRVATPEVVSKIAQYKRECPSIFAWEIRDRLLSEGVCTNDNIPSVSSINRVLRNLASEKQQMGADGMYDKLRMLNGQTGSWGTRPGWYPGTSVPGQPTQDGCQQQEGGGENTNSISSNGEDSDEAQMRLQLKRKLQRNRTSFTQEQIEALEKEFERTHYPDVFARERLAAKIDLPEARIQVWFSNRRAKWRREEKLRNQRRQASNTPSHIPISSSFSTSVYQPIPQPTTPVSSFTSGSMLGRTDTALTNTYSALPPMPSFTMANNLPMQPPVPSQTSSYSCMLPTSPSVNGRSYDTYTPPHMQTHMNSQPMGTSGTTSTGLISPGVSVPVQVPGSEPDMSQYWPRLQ
structure (smiles),measurement,setting,value
CCC(Cc1c(I)cc(I)c(N)c1I)C(=O)O (configuration not stated),outcome,[1],inactive
same,outcome,[2],inactive
same,outcome,[3],inactive
same,AC50,[4],88.5 µM (active)
same,outcome,[5],inactive
same,outcome,[6],inactive
same,outcome,[7],inactive
same,outcome,[8],inactive
same,outcome,[9],inactive
same,outcome,[10],inactive
same,outcome,[11],inactive
same,AC50,[12],151 µM (active)
same,AC50,[13],39.7 µM (active)
same,outcome,[14],inactive
same,AC50,[15],137 µM (active)
same,AC50,[16],88.5 µM (active)
same,AC50,[17],24.1 µM (active)
same,outcome,[18],inactive
same,outcome,[19],inactive
O=C(O)C(F)(F)C(F)(F)C(F)(F)C(F)(F)C(F)(F)C(F)(F)C(F)F,outcome,[1],inactive
same,outcome,[2],inactive
same,outcome,[3],inactive
same,outcome,[4],inactive
same,outcome,[5],inactive
same,outcome,[6],inactive
same,outcome,[7],inactive
same,outcome,[8],inactive
same,outcome,[9],inactive
same,outcome,[11],inactive
same,AC50,[12],27.6 µM (active)
same,AC50,[13],46.1 µM (active)
same,outcome,[14],inactive
same,outcome,[15],inactive
same,outcome,[16],inactive
same,AC50,[17],63.5 µM (active)
same,outcome,[18],inactive
CCCCCCCCCc1ccc(OCCO)cc1,AC50,[1],21.4 µM (active)
same,outcome,[2],inactive
same,AC50,[3],19.2 µM (active)
same,AC50,[4],18.7 µM (active)
same,AC50,[5],21.7 µM (active)
same,outcome,[6],inactive
same,AC50,[7],13.3 µM (active)
same,outcome,[8],inactive
same,AC50,[9],16.8 µM (active)
same,AC50,[10],13.3 µM (active)
same,outcome,[11],inactive
same,AC50,[12],0.64 µM (active)
same,outcome,[13],inactive
same,outcome,[14],inactive
same,outcome,[15],inactive
same,AC50,[16],13.3 µM (active)
same,AC50,[17],3.56 µM (active)
same,AC50,[18],19.5 µM (active)
same,outcome,[19],inactive
OCC(O)CC(F)(F)C(F)(F)C(F)(F)C(F)(F)C(F)(F)C(F)(F)C(F)(F)C(F)(F)F (configuration not stated),outcome,[1],inactive
same,outcome,[2],inactive
same,outcome,[3],inactive
same,outcome,[4],inactive
same,outcome,[5],inactive
same,outcome,[6],inactive
same,outcome,[7],inactive
same,outcome,[8],inactive
same,outcome,[9],inactive
same,outcome,[10],inactive
same,outcome,[11],inactive
same,outcome,[12],inactive
same,outcome,[13],inactive
same,outcome,[14],inactive
same,outcome,[15],inactive
same,outcome,[16],inactive
same,outcome,[17],inactive
same,outcome,[18],inactive
same,outcome,[19],inactive
C[C@]12CC[C@H]3C(=CCc4cc(O)ccc43)[C@@H]1CCC2=O,outcome,[1],inactive
same,outcome,[2],inactive
same,outcome,[3],inactive
same,outcome,[4],inactive
same,outcome,[5],inactive
same,outcome,[6],inactive
same,outcome,[8],inactive
same,outcome,[9],inactive
same,outcome,[10],inactive
same,outcome,[11],inactive
same,outcome,[20],inactive
same,AC50,[12],26.6 µM (active)
same,outcome,[13],inactive
same,outcome,[14],inactive
same,outcome,[15],inactive
same,outcome,[16],inactive
same,outcome,[17],inactive
same,outcome,[18],inactive
same,outcome,[19],inactive
C[Si](Cl)(Cl)CCC(F)(F)C(F)(F)C(F)(F)C(F)(F)C(F)(F)C(F)(F)F,outcome,[1],inactive
same,outcome,[2],inactive
same,outcome,[3],inactive
same,outcome,[4],inactive
same,outcome,[5],inactive
same,outcome,[6],inactive
same,outcome,[8],inactive
same,outcome,[9],inactive
same,outcome,[10],inactive
same,outcome,[11],inactive
same,outcome,[20],inactive
same,outcome,[12],inactive
same,outcome,[13],inactive
same,outcome,[14],inactive
same,outcome,[15],inactive
same,outcome,[16],inactive
same,outcome,[17],inactive
same,outcome,[18],inactive
same,outcome,[19],inactive
